{
  "source": "ChEMBL document CHEMBL3988442",
  "about": "“University of Dundee, Small-Polar-MMV Screening Library” (2021)",
  "system": "Trypanosoma brucei",
  "test": "Trypanosoma brucei 72 hour study",
  "type": "functional, organism-based",
  "set-up": "scale not given: in the data most compounds retested in dose-response had high values",
  "note": "In all, about 66,000 compounds went through this assay and about 960 (1.5%) showed an effect of 50% or more. Shown is part of a subset that was picked to be rich in strong results.",
  "data": [
    {"compound": "Cc1ccccc1C(N)c1ccncc1.Cl", "note": "(configuration not stated)", "values": [
      {"measurement": "Percent Effect", "setting": "30.3 µM, […]", "value": -1.36, "unit": "%"}
    ]},
    {"compound": "CCOc1c(F)cccc1C(=O)N(CC)C(C)c1cccnc1", "note": "(configuration not stated)", "values": [
      {"measurement": "Percent Effect", "setting": "30.3 µM, […]", "value": 6.068, "unit": "%"}
    ]},
    {"compound": "CCOc1c(F)cccc1C(=O)N(c1cccnc1)C(C)C", "values": [
      {"measurement": "Percent Effect", "setting": "30.3 µM, […]", "value": 99.6, "unit": "%"}
    ]},
    {"compound": "CCOc1c(F)cccc1C(=O)N(CC)C(C)c1ccncc1", "note": "(configuration not stated)", "values": [
      {"measurement": "Percent Effect", "setting": "30.3 µM, […]", "value": 3.975, "unit": "%"}
    ]},
    {"compound": "Cc1cc(C(=O)N2CCC3(CC2)C(=O)N(C)CCN3CC(C)C)c(C)o1.O=C(O)C(F)(F)F", "values": [
      {"measurement": "Percent Effect", "setting": "30.3 µM, […]", "value": 2.031, "unit": "%"}
    ]},
    {"compound": "CCOC(=O)[C@]12CCCN(Cc3cccs3)C[C@H]1CN(C(C)C)C2.O=C(O)C(F)(F)F.O=C(O)C(F)(F)F", "values": [
      {"measurement": "Percent Effect", "setting": "30.3 µM, […]", "value": -11.59, "unit": "%"}
    ]},
    {"compound": "Cc1cc(=O)n2nc(Oc3cc(Cl)cc(Cl)c3)sc2n1", "values": [
      {"measurement": "Percent Effect", "setting": "30 µM, 30.03 µM", "value": -23.2, "unit": "%"}
    ]},
    {"compound": "Cc1cc(=O)n2nc(Oc3cccc(I)c3)sc2n1", "values": [
      {"measurement": "Percent Effect", "setting": "30 µM, 30.03 µM", "value": 99.1, "unit": "%"}
    ]},
    {"compound": "Cc1cc(=O)n2nc(Oc3ccc(F)c(F)c3)sc2n1", "values": [
      {"measurement": "Percent Effect", "setting": "30 µM, 30.03 µM", "value": -14.16, "unit": "%"}
    ]},
    {"compound": "Cc1cc(=O)n2nc(Oc3ccc(Cl)c(C)c3)sc2n1", "values": [
      {"measurement": "Percent Effect", "setting": "30 µM, 30.03 µM", "value": -32.75, "unit": "%"}
    ]},
    {"compound": "Cc1cc(=O)n2nc(Oc3cccc(C(N)=O)c3)sc2n1", "values": [
      {"measurement": "Percent Effect", "setting": "30 µM, 30.03 µM", "value": -16.62, "unit": "%"}
    ]},
    {"compound": "Cc1cc(=O)n2nc(Oc3ccc(C#N)cc3Cl)sc2n1", "values": [
      {"measurement": "Percent Effect", "setting": "30 µM, 30.03 µM", "value": 98.96, "unit": "%"}
    ]},
    {"compound": "CN1CCCCCC1C(=O)N1CCN(c2ccccc2C#N)CC1", "note": "(configuration not stated)", "values": [
      {"measurement": "Percent Effect", "setting": "30 µM, 30.03 µM", "value": 14.65, "unit": "%"}
    ]},
    {"compound": "COc1ncccc1CNC(=O)NCc1ccco1", "values": [
      {"measurement": "Percent Effect", "setting": "10 µM", "value": -3.742, "unit": "%"},
      {"measurement": "Percent Effect", "setting": "30.3 µM, […]", "value": 11.99, "unit": "%"}
    ]},
    {"compound": "Cc1ccc(CN2CC[C@H]3[C@H](CC(Cn4cccn4)N3C)C2)s1.O=C(O)C(F)(F)F.O=C(O)C(F)(F)F.O=C(O)C(F)(F)F", "note": "(some centres not stated)", "values": [
      {"measurement": "Percent Effect", "setting": "30.3 µM, […]", "value": 2.612, "unit": "%"}
    ]},
    {"compound": "O=C(CC1CC1)N1CC[C@@H]2[C@H](CC1)N(Cc1cccnc1)CCS2(=O)=O.O=C(O)C(F)(F)F.O=C(O)C(F)(F)F", "values": [
      {"measurement": "Percent Effect", "setting": "30.3 µM, […]", "value": -63.96, "unit": "%"}
    ]},
    {"compound": "Cc1cccc(OC2CCN(c3ncc(C#N)cc3Cl)CC2)n1", "values": [
      {"measurement": "Percent Effect", "setting": "30.3 µM, […]", "value": 2.665, "unit": "%"}
    ]},
    {"compound": "Cc1cccc(OC2CCN(c3ccc(C#N)cn3)CC2)n1", "values": [
      {"measurement": "Percent Effect", "setting": "30.3 µM, […]", "value": 86.54, "unit": "%"}
    ]},
    {"compound": "Cc1cccc(OC2CCN(c3nccnc3C#N)CC2)n1", "values": [
      {"measurement": "Percent Effect", "setting": "30.3 µM, […]", "value": -52.89, "unit": "%"}
    ]},
    {"compound": "CCn1cc(NS(=O)(=O)c2ccc(Br)s2)c(C(N)=O)n1", "values": [
      {"measurement": "Percent Effect", "setting": "30 µM, 30.03 µM", "value": -24.98, "unit": "%"}
    ]},
    {"compound": "O=C(Nc1cnccn1)[C@H]1CC[C@@H]2[C@@H](CCN2Cc2ccoc2)O1.O=C(O)C(F)(F)F", "values": [
      {"measurement": "Percent Effect", "setting": "30.3 µM, […]", "value": -117.8, "unit": "%"}
    ]},
    {"compound": "COc1cc(F)ccc1N(C)Cc1ccncc1", "values": [
      {"measurement": "Percent Effect", "setting": "30 µM, 30.03 µM", "value": -66.27, "unit": "%"}
    ]},
    {"compound": "COc1cc(F)ccc1N(C)Cc1cccnc1", "values": [
      {"measurement": "Percent Effect", "setting": "30 µM, 30.03 µM", "value": -106.7, "unit": "%"}
    ]},
    {"compound": "COc1cc(F)ccc1N(C)Cc1ccccn1", "values": [
      {"measurement": "Percent Effect", "setting": "30 µM, 30.03 µM", "value": 73.53, "unit": "%"}
    ]},
    {"compound": "Cc1c(-c2cccs2)nn2c(O)c3c(nc12)CN(C(=O)C1CC1)C3", "values": [
      {"measurement": "Percent Effect", "setting": "30.3 µM, […]", "value": 9.41, "unit": "%"}
    ]},
    {"compound": "Cc1ccc(N2CCN(C(=O)CCc3n[nH]c(C)c3C)CC2=O)cc1", "values": [
      {"measurement": "Percent Effect", "setting": "30 µM, 30.03 µM", "value": -42.04, "unit": "%"}
    ]},
    {"compound": "CC(=O)c1cc(CN2C[C@H]3CC[C@@H]2CN(S(C)(=O)=O)C3)cs1", "values": [
      {"measurement": "Percent Effect", "setting": "30 µM, 30.03 µM", "value": 91.04, "unit": "%"}
    ]},
    {"compound": "CN(C)S(=O)(=O)N1C[C@@H]2CC[C@H](C1)N(Cc1ccc3nsnc3c1)C2", "values": [
      {"measurement": "Percent Effect", "setting": "30 µM, 30.03 µM", "value": 2.112, "unit": "%"}
    ]},
    {"compound": "CC(=O)c1cc(CN2C[C@H]3CC[C@@H]2CN(S(=O)(=O)N(C)C)C3)cs1", "values": [
      {"measurement": "Percent Effect", "setting": "30 µM, 30.03 µM", "value": 79.15, "unit": "%"}
    ]},
    {"compound": "CS(=O)(=O)N1C[C@@H]2CC[C@H](C1)N(Cc1ccsc1)C2", "values": [
      {"measurement": "Percent Effect", "setting": "30 µM, 30.03 µM", "value": -69.04, "unit": "%"}
    ]},
    {"compound": "CN(C)S(=O)(=O)N1C[C@@H]2CC[C@H](C1)N(Cc1ccc(F)c(F)c1)C2", "values": [
      {"measurement": "Percent Effect", "setting": "30 µM, 30.03 µM", "value": -42.84, "unit": "%"}
    ]},
    {"compound": "CS(=O)(=O)N1C[C@@H]2CC[C@H](C1)N(Cc1ccc3nsnc3c1)C2", "values": [
      {"measurement": "Percent Effect", "setting": "30 µM, 30.03 µM", "value": -23.46, "unit": "%"}
    ]},
    {"compound": "CC(C)(C)C(CCO)NC(=O)Nc1ccncc1", "note": "(configuration not stated)", "values": [
      {"measurement": "Percent Effect", "setting": "30.3 µM, […]", "value": -3.299, "unit": "%"}
    ]},
    {"compound": "COCCCNC(=O)CCn1nc(C)c2ccccc21", "values": [
      {"measurement": "Percent Effect", "setting": "30 µM, 30.03 µM", "value": 61.88, "unit": "%"}
    ]},
    {"compound": "CCOCCCNC(=O)CCCC(=O)n1nc(C)c2ccccc21", "values": [
      {"measurement": "Percent Effect", "setting": "30 µM, 30.03 µM", "value": -9.537, "unit": "%"}
    ]},
    {"compound": "COCCCNC(=O)CCn1ncc2c(Cl)cccc21", "values": [
      {"measurement": "Percent Effect", "setting": "30.3 µM, […]", "value": -21.64, "unit": "%"}
    ]},
    {"compound": "Nc1ccc(C(=O)N2CCCC(C(=O)CCc3ccccc3)C2)cn1", "note": "(configuration not stated)", "values": [
      {"measurement": "Percent Effect", "setting": "30 µM, 30.03 µM", "value": 42.45, "unit": "%"}
    ]},
    {"compound": "Cn1cc(N2CC3(CCN(Cc4ccoc4)CC3)OCC2=O)cn1.O=C(O)C(F)(F)F", "values": [
      {"measurement": "Percent Effect", "setting": "30 µM, 30.03 µM", "value": -14.91, "unit": "%"}
    ]},
    {"compound": "CCOC(=O)c1n[nH]cc1-c1cncn1CCn1nc(C)c(C)c1C.Cl", "values": [
      {"measurement": "Percent Effect", "setting": "30.3 µM, […]", "value": -11.29, "unit": "%"}
    ]},
    {"compound": "Cc1ncsc1C(=O)NC1CCN(CC(=O)N(C)c2ccccc2)CC1", "values": [
      {"measurement": "Percent Effect", "setting": "30 µM, 30.03 µM", "value": 32.24, "unit": "%"}
    ]},
    {"compound": "Cc1ncsc1C(=O)NC1CCN(CC(N)=O)CC1", "values": [
      {"measurement": "Percent Effect", "setting": "30.3 µM, […]", "value": 10.5, "unit": "%"}
    ]},
    {"compound": "Cc1ncsc1C(=O)NC1CCN(CC(=O)NCc2ccccc2)CC1", "values": [
      {"measurement": "Percent Effect", "setting": "30 µM, 30.03 µM", "value": 57.29, "unit": "%"}
    ]},
    {"compound": "CC1CCCCN1C(=O)c1coc(COc2cccc3cnccc23)n1", "note": "(configuration not stated)", "values": [
      {"measurement": "Percent Effect", "setting": "30.3 µM, […]", "value": 103.3, "unit": "%"}
    ]},
    {"compound": "O=C(c1coc(COc2cccc3cnccc23)n1)N1CCCCCC1", "values": [
      {"measurement": "Percent Effect", "setting": "30.3 µM, […]", "value": -73.19, "unit": "%"}
    ]},
    {"compound": "O=C(c1coc(COc2cccc3cnccc23)n1)N1CCSCC1", "values": [
      {"measurement": "Percent Effect", "setting": "30.3 µM, […]", "value": -189.8, "unit": "%"}
    ]},
    {"compound": "Cc1cccc(N2CCN(C(=O)CCc3c(C)noc3Cl)CC2)c1", "values": [
      {"measurement": "Percent Effect", "setting": "30.3 µM, […]", "value": 55.23, "unit": "%"}
    ]}
  ]
}
